# Test results: PubChem BioAssay (EPA / NIEHS)
# Several values for one entry are separate records, joined by “and”; a condition that tells them apart may be missing. Identical values can stand only once. Records with an inconclusive call do not appear. Activity calls are given as the source filed them. Rule for the calls: active = hit-call score of the fitted dose curve at least 0.9, where 1 is the maximum; inconclusive = response in the unintended direction; inactive = score below 0.9.
# Columns and labels:
# [1] = target: human SRC Proto-Oncogene, Non-receptor Tyrosine Kinase (SRC), SRC (gene 6714) (UniProt P12931); test: NVS_ENZ_hSRC: NovaScreen (NVS) Enzymatic Assay for human SRC Proto-Oncogene, Non-receptor Tyrosine Kinase (SRC) (AID 2283223)
# Sequence of human SRC Proto-Oncogene, Non-receptor Tyrosine Kinase (SRC), SRC (gene 6714) (P12931 whole entry, looked up): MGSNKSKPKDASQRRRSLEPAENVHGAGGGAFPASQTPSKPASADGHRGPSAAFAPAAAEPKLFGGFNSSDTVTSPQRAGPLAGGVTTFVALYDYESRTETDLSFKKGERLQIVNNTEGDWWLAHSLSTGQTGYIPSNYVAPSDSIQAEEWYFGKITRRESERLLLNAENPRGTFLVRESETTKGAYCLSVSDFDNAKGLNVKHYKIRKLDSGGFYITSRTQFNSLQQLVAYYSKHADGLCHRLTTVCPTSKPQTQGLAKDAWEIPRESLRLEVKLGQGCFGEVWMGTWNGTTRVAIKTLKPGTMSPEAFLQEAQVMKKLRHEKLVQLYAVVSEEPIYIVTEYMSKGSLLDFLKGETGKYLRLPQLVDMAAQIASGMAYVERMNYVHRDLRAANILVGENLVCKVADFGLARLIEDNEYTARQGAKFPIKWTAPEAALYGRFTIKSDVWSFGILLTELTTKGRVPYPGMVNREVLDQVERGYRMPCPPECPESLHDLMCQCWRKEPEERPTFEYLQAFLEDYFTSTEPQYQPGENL
# How it was run: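 Cell-free kinase activity assay with fluorescent substrate, product separated by electrophoretic mobility shift, read 1 h after dosing. Duplicate single point at 25 uM, then concentration-response up to 50 uM; loss of signal versus DMSO.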
# [2] = target: human Vascular Endothelial Growth Factor Receptor 1 (VEGFR1), FLT1 (gene 2321) (UniProt P17948); test: NVS_ENZ_hVEGFR1: NovaScreen (NVS) Enzymatic Assay for human Vascular Endothelial Growth Factor Receptor 1 (VEGFR1) (AID 2283226)
# Sequence of human Vascular Endothelial Growth Factor Receptor 1 (VEGFR1), FLT1 (gene 2321) (P17948 whole entry, looked up): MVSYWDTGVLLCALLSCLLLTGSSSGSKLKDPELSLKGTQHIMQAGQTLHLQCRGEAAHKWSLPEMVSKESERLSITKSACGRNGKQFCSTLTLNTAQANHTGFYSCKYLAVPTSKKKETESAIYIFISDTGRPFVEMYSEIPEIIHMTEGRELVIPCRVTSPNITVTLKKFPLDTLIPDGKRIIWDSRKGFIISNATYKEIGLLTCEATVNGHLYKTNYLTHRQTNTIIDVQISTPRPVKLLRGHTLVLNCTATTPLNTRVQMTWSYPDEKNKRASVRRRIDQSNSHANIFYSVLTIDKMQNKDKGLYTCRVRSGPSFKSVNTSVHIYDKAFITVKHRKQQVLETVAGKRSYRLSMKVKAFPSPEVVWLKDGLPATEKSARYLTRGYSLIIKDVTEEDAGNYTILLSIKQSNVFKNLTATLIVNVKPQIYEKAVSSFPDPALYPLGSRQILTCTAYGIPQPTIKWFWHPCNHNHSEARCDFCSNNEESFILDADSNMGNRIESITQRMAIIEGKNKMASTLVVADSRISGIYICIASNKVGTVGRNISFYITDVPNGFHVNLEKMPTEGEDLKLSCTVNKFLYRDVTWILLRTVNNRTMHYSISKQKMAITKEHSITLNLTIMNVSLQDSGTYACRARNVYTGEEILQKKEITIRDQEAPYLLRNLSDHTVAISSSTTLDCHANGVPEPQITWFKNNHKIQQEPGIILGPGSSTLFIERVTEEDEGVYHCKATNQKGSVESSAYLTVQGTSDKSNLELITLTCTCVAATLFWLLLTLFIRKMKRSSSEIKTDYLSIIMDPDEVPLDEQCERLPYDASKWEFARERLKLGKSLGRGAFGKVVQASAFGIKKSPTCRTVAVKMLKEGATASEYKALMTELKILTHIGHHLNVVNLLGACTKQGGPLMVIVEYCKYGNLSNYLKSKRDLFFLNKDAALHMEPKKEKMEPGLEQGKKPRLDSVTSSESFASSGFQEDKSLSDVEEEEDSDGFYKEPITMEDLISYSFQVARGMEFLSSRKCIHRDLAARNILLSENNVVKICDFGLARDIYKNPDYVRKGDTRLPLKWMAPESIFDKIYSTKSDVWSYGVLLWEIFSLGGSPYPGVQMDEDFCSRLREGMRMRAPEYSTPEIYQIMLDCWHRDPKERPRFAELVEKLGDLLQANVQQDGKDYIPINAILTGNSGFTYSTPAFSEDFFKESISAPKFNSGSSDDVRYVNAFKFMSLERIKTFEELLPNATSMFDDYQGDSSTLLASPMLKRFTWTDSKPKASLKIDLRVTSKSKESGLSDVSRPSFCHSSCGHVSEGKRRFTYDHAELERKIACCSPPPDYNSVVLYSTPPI
# How it was run: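 Cell-free assay of recombinant human VEGFR1 kinase with substrate, measured 1 h after dosing; fluorescence with electrophoretic mobility-shift separation of substrate and product, referenced to DMSO; primary screen at 25 uM in duplicate, actives then run in concentration series.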
# [3] = target: rat Adenylate Cyclase, Forskolin Stimulated, Adcy5 (gene 64532) (UniProt Q04400); test: NVS_ENZ_rACFSKBinding: NovaScreen (NVS) Enzymatic Assay for rat Adenylate Cyclase, Forskolin Stimulated (AID 2283232)
# Sequence of rat Adenylate Cyclase, Forskolin Stimulated, Adcy5 (gene 64532) (Q04400 whole entry, looked up): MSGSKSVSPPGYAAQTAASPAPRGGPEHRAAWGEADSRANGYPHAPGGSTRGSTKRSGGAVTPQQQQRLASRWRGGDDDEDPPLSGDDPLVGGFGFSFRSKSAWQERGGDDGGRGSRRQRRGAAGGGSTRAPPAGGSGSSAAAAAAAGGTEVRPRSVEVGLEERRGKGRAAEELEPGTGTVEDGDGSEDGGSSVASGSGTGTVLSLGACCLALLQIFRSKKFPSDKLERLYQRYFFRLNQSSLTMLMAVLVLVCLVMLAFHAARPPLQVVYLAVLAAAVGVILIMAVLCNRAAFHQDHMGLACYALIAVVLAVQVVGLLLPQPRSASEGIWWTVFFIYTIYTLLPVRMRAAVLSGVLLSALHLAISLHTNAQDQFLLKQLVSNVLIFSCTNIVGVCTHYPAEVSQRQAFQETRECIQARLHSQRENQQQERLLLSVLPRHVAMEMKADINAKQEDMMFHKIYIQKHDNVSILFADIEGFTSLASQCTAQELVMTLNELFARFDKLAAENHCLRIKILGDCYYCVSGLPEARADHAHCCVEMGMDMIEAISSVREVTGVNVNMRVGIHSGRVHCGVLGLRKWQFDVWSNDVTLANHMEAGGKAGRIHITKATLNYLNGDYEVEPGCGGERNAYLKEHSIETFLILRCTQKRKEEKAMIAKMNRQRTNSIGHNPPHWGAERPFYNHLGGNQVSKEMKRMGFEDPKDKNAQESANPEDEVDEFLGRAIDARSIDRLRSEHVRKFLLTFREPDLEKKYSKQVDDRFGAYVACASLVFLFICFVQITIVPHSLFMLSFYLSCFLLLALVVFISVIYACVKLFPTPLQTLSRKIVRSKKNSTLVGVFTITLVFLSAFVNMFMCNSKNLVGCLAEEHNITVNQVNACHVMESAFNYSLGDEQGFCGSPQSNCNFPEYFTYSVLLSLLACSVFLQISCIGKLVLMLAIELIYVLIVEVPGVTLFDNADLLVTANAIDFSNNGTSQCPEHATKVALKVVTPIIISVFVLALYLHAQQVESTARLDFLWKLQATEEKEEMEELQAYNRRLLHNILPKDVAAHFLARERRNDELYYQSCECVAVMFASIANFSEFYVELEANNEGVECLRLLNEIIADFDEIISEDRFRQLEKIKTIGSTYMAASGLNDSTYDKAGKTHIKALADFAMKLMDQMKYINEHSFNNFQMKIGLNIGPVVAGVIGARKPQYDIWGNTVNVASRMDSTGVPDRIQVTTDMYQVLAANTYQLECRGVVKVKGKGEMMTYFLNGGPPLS
# How it was run: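 Rat forebrain membrane preparation, cell-free, read 1 h after dosing by filter-based scintillation counting. Primary screen in duplicate at 25 uM; actives (e.g. ≥30% inhibition) rerun in concentration-response up to 50 uM; fit versus DMSO.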
# [4] = target: rat Catechol-O-Methyl Transferase (COMT), Comt (gene 24267) (UniProt P22734); test: NVS_ENZ_rCOMT: NovaScreen (NVS) Enzymatic Assay for rat Catechol-O-Methyl Transferase (COMT) (AID 2283235)
# Sequence of rat Catechol-O-Methyl Transferase (COMT), Comt (gene 24267) (P22734 whole entry, looked up): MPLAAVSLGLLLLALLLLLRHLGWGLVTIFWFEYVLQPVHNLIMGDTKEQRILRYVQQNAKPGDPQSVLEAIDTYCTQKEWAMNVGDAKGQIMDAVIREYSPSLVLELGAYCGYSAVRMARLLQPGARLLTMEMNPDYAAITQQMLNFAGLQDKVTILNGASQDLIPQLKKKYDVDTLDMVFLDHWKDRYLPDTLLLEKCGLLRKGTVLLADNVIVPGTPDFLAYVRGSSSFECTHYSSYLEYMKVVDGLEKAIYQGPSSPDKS
# How it was run: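 Cell-free enzyme activity with protein extracted from rat dorsal striatum, measured by HPLC with absorbance detection. Compounds screened at 25 uM in duplicate; actives then run in concentration-response up to 50 uM, loss of signal versus DMSO.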
# [5] = test system: bovine Angiotensin II Receptor Type 2 (AT2), gene 407157; test: NVS_GPCR_bAT2: NovaScreen (NVS) G Protein-Coupled Receptor Assay for bovine Angiotensin II Receptor Type 2 (AT2) (AID 2283240)
# How it was run: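 Radioligand displacement on bovine cerebellar membranes, 1 hour incubation, filter-based scintillation counting; loss of signal vs DMSO. Duplicate single-point screen at 25 uM, then concentration-response to 50 uM maximum.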
# [6] = target: bovine Dopamine Receptor (DR), Non-selective Binding, DRD1 (gene 281125) (UniProt Q95136); test: NVS_GPCR_bDR_NonSelective: NovaScreen (NVS) G Protein-Coupled Receptor Assay for bovine Dopamine Receptor (DR), Non-selective Binding (AID 2283241)
# Sequence of bovine Dopamine Receptor (DR), Non-selective Binding, DRD1 (gene 281125) (Q95136 whole entry, looked up): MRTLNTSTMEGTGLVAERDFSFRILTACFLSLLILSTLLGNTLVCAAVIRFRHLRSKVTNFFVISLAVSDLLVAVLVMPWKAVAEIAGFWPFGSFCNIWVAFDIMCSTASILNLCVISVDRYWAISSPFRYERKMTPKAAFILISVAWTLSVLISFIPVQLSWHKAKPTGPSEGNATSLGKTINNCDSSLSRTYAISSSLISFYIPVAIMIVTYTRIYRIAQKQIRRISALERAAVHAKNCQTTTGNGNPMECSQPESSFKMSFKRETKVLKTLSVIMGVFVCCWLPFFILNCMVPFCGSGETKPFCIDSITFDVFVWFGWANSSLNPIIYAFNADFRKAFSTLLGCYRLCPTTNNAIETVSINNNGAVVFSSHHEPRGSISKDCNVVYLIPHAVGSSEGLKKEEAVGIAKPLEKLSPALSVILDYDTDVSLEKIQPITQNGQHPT
# How it was run: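 Bovine striatal membranes; radioligand displacement read by filtration and scintillation counting 1 h after dosing, loss of signal vs DMSO. Screened in duplicate at 25 uM, then concentration-response for hits.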
smiles,measurement,setting,value
Oc1ccc(Cl)cc1Cc1ccccc1,outcome,[1],inactive
O=S(=O)(O)C(F)(F)C(F)(F)C(F)(F)C(F)(F)C(F)(F)C(F)(F)C(F)(F)C(F)(F)F,AC50,[2],11.9 µM (active) and 11.4 µM (active) and 8.57 µM (active)
N#Cc1c(Cl)c(Cl)c(Cl)c(C#N)c1Cl,AC50,[3],25 µM (active)
Oc1cc(Cl)ccc1Oc1ccc(Cl)cc1Cl,outcome,[3],inactive
CC(C)OC(=O)Nc1cccc(Cl)c1,outcome,[4],inactive
O=C(O)COc1ccc(Cl)cc1Cl,outcome,[4],inactive
CC[C@H](C)[C@H]1O[C@]2(C=C[C@@H]1C)C[C@@H]1C[C@@H](C/C=C(\C)[C@@H](O[C@H]3C[C@H](OC)[C@@H](O[C@H]4C[C@H](OC)[C@@H](O)[C@H](C)O4)[C@H](C)O3)[C@@H](C)/C=C/C=C3\CO[C@@H]4[C@H](O)C(C)=C[C@@H](C(=O)O1)[C@]34O)O2 (tested in a mixture with another compound),outcome,[5],inactive
O=C(Nc1ccccc1)Nc1cnns1,outcome,[6],inactive
